High-throughput results (PubChem BioAssay)
FEN1 inhibitor = blocks human flap endonuclease 1. 0.35% of 390,000 active. P39748. Potency, µM (highest dose often 114 µM), actives largely listed as inhibitors. AID 588795. Recombinant FEN1 flap cleavage, fluorescence, 15 min; note: nearly all actives have a fitted effect of over 65% in size
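FEN1 at 10 nM preincubated with compounds 15 min at room temperature, then flap DNA substrate added at 50 nM final. Signal read at 0 and 15 min; concentration-response fitted with four-parameter Hill equation.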
WRN inhibitor = inhibitors of human WRN helicase; Q14191; WRN helicase unwinding, fluorescent forked duplex, kinetic; Potency, µM (doses to about 114 µM), hits mostly inhibitors; 0.46% of 360,000 active; AID 651768; note: nearly all actives have a fitted effect of over 55% in size
Target sequence (Q14191 whole entry, looked up): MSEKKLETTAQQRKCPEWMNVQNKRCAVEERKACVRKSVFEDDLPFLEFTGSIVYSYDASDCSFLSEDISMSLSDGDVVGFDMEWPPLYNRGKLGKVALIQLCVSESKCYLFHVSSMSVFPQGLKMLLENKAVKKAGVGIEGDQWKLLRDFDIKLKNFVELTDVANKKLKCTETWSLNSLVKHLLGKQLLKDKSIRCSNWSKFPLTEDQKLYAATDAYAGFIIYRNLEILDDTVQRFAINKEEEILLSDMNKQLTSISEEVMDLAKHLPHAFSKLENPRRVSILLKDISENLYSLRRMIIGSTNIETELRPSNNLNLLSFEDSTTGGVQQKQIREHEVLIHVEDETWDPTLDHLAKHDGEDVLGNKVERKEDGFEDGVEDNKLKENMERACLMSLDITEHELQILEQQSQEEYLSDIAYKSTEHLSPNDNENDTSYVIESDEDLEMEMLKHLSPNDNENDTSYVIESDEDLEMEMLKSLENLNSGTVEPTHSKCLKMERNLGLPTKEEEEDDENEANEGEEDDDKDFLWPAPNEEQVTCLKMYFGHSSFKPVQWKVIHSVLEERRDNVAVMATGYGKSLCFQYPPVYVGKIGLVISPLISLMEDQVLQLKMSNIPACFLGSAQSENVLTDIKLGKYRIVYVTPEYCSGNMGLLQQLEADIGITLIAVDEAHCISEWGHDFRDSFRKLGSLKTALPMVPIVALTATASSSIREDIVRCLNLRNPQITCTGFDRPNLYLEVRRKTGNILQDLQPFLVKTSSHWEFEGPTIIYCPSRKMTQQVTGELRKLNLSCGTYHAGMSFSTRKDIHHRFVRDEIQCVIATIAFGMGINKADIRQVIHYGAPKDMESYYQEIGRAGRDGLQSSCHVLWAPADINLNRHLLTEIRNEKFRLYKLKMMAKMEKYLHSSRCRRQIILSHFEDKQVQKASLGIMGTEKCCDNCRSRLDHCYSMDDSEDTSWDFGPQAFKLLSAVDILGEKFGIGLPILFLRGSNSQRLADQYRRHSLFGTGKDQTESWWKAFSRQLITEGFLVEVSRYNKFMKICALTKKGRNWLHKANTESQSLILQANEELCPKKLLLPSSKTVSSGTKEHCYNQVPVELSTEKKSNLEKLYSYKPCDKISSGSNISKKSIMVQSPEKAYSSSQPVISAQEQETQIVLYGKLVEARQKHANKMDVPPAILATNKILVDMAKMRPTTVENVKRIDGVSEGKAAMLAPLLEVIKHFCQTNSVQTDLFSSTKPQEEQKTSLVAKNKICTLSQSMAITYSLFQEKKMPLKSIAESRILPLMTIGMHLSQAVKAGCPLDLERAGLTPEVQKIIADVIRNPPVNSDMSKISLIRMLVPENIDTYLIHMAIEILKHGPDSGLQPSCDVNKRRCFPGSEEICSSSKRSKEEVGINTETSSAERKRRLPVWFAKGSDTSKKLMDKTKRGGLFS
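WRN at 20 nM final was preincubated with compound for 15 min at room temperature; reaction started with 100 nM forked duplex oligonucleotide carrying fluorophore and quencher plus 2 mM ATP (final). Unwinding followed kinetically by red fluorescence (ex 525/em 598 nm).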
POLI inh = inhibitors of human DNA polymerase iota; Q9UNA4; AID 588590; 1% of 390,000 active; Pol iota fluorescent replication assay, 10 min; Potency, µM (titrated, usually from 115 µM), usual class: inhibitors
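Fluorescent replication assay read twice, at 0 min and 10 min after adding 50 nM (final) substrate. Enzyme (10 nM) and compounds were first incubated 15 min at room temperature; enzyme-free buffer wells were negative controls.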
Pol kappa inh = DNA polymerase kappa (human) inhibition; purified Pol kappa, fluorescent DNA synthesis assay, 10 min; Potency, µM (doses to about 107 µM), hits mostly inhibitors; 0.53% of 400,000 active; AID 588579
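10 nM Pol kappa was preincubated with compounds for 15 min at room temperature. Reaction started with 50 nM (final) substrate. Fluorescence read kinetically at 0 and 10 min.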
Pol beta inh = DNA polymerase beta (human) inhibition | AID 485314 | P06746 | Potency, µM (series often up to 114 µM), actives largely listed as inhibitors | 1.3% of 340,000 active | Pol beta primer extension/strand displacement, fluorescence kinetic
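Pol beta (10 nM) was preincubated with compound for 15 min at room temperature. The reaction was then started with 50 nM substrate and read immediately and after a further 10 min at room temperature.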
POLH inh = inhibitors of human DNA polymerase eta | recombinant Pol eta, fluorescent DNA replication assay | Potency, µM (doses to about 114 µM), most hits filed as inhibitors | 1.2% of 390,000 active | AID 588591
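Pol eta at 10 nM preincubated with compounds 15 min at room temperature; reaction started with fluorescent substrate (50 nM final) and read kinetically at 0 and 10 min.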
Each line names hits and unclear results; the compound was inactive in the other large screens. This is a sample that favours compounds with a hit; in the whole collection about 2.4% have one here. Calls come from the whole dose curve; as a rule, active = well fitted curve in the direction sought with a large enough effect; inconclusive = small, poorly fitted or top-dose-only effect, or another doubt; inactive = no such curve, though single readings can be large; an effect the other way counts as inactive or inconclusive.

Cc1cc(=O)n(-c2ccccc2Cl)[nH]1	POLI inh 2.8µM
C=C1[C@@H]2CC[C@H]3[C@@]4(C)C[C@@H](O[C@@H]5O[C@H](CO)[C@H](OS(=O)(=O)O)[C@@H](OS(=O)(=O)O)[C@@H]5OC(=O)CC(C)C)C[C@@H](C(=O)O)[C@H]4CC[C@@]3(C2)[C@H]1O	none (no result: FEN1 inhibitor, WRN inhibitor, POLI inh, Pol beta inh, POLH inh)
O=c1[nH]c2ccccc2n1C1CCN(Cc2ccc(-c3nc4ccc(F)cc4nc3-c3ccccc3)cc2)CC1	none (no result: FEN1 inhibitor, POLI inh, Pol kappa inh, Pol beta inh, POLH inh)
CCC12CN3CCN(CC(C3)/C1=N/NC(=O)c1ccncc1)C2	none
Cc1ccc(N2C(=O)/C(=C/c3ccc(CN(CCC#N)S(C)(=O)=O)o3)C(=O)NC2=S)cc1	FEN1 inhibitor 35µM, WRN inhibitor 50µM, POLI inh 3.2µM, Pol kappa inh 18µM, Pol beta inh 6.3µM, POLH inh 2.2µM
C=CCn1c(O)c(/C=C2/C=CC=N2)c(=O)[nH]c1=O	POLI inh 20µM, POLH inh inconclusive
O=C1NC(=O)[C@]2(Cc3ccccc3N3CCN(c4ccccc4)CC32)C(=O)N1c1ccccc1 (some centres undefined)	POLI inh inconclusive, Pol kappa inh inconclusive, POLH inh 45µM
CCN(CC)c1ccc(CC2C(=O)N(C)C(=O)N(C)C2=O)cc1	WRN inhibitor 20µM, POLI inh inconclusive
CCCCn1c(NS(=O)(=O)c2ccc(C)cc2)c(C(=O)OCC)c2nc3ccccc3nc21	POLI inh 2.5µM
NCC(CC(=O)O)C1CCCCC1 (centres undefined)	POLI inh 100µM
Oc1ccccc1/C=N/NP(=S)(c1ccccc1)c1ccccc1	none
CCOc1ccc(-n2c(O)c(N=Nc3c(C)n(C)n(-c4ccccc4)c3=O)c(=O)[nH]c2=O)cc1	none
CCOC(=O)C1CCN(/C=C2/C(=O)NC(=O)N(c3ccc(OCC)cc3)C2=O)CC1	none
O=c1[nH]c(=O)n(Cc2ccccc2Cl)c(O)c1/C=C1/C=CC=N1	POLI inh 45µM, Pol kappa inh inconclusive, Pol beta inh inconclusive, POLH inh inconclusive
CCC(C)C(=O)c1c(O)c(C)c2oc3c(C)c(O)c(C(=O)C(C)CC)c(O)c3c2c1O (centres undefined)	none (no result: FEN1 inhibitor, WRN inhibitor, POLI inh, Pol beta inh, POLH inh)
COc1ccc(-c2nn(CCC#N)cc2C(=O)NCc2ccccc2)cc1	none
NC(CC(=O)O)C1CCCCC1 (centres undefined)	none (no result: FEN1 inhibitor, WRN inhibitor, POLI inh, Pol kappa inh, POLH inh)
COc1ccc(CN2C(=O)NC(=O)/C(=C\c3cc(OC)c(OC)c(OC)c3)C2=O)cc1	WRN inhibitor 50µM, POLI inh inconclusive
CC(C)=CCCC1(C)C=Cc2c(O)c3c(c(CC=C(C)C)c2O1)OC12C(=CC4CC1C(C)(C)OC2(C/C=C(/C)C(=O)O)C4O)C3=O (centres undefined)	Pol kappa inh 25µM (no result: FEN1 inhibitor, WRN inhibitor, POLI inh, Pol beta inh, POLH inh)
Cc1ccnc(-n2c(C)cc(C=C3C(=O)N(C)C(=S)N(C)C3=O)c2C)c1	WRN inhibitor inconclusive, POLI inh inconclusive
COc1ccc(-c2nc3ccccc3c(=O)n2-c2cccnc2)cc1	none
Cc1c(/C=N/O)c2ccccc2n1C	none
CCn1c(O)c(C=Nc2ccc(N3CCOCC3)c(Br)c2)c(=O)n(CC)c1=S	none
C=C1[C@@H](O)C2C=CC[C@H](C)C(=O)[C@@](C)(O)C=C[C@@H](OC(C)=O)[C@@]23C(=O)N[C@H](Cc2ccccc2)[C@@H]3[C@@H]1C (some centres undefined)	none (no result: FEN1 inhibitor, WRN inhibitor, POLI inh, Pol beta inh, POLH inh)
CC[n+]1c(/C=C/N(C)c2ccccc2)sc2ccc(Cl)cc21	FEN1 inhibitor inconclusive, WRN inhibitor 50µM, POLI inh inconclusive, Pol beta inh 50µM
COc1ccc(CN(CCc2c[nH]c3ccccc23)Cc2ccc(OC)cc2)cc1	none (no result: Pol beta inh)
O=C(O)c1ccccc1-c1c2cc(Br)c(=O)cc-2oc2[c]([Hg])c(O)c(Br)cc12	Pol kappa inh 16µM (no result: FEN1 inhibitor, WRN inhibitor, POLI inh, Pol beta inh, POLH inh)
CCOc1ccccc1N1C(=O)CC(=O)NC1=O	POLI inh inconclusive
COc1cc2c(cc1OC)-c1c(OC)c(OC)cc3c1C(C2)N(C)CC3 (centres undefined)	POLI inh 11µM
O=C(COC(=O)c1cccc(NC(=O)c2ccc(Br)cc2)c1)c1ccc(Br)cc1	Pol beta inh inconclusive (no result: WRN inhibitor)
Cc1ccc(CC2C(=O)N(C)C(=O)N(C)C2=O)s1	POLI inh inconclusive
O=C1NC(=O)N(c2ccc3c(c2)OCO3)C(=O)/C1=C\c1ccc(-c2ccccc2C(=O)O)o1	FEN1 inhibitor inconclusive, WRN inhibitor 56µM, POLI inh 20µM, Pol kappa inh 79µM, Pol beta inh 10µM, POLH inh 10µM
CC(C)C[C@H]1C(=O)N2CCCC2[C@]2(O)O[C@](NC(=O)[C@@H]3C=C4c5cccc6[nH]cc(c56)CC4N(C)C3)(C(C)C)C(=O)N12 (some centres undefined)	POLI inh inconclusive, Pol kappa inh inconclusive
Cc1sc2ncnc(N3CCC(C(=O)Nc4ccc(C#N)c(Cl)c4)CC3)c2c1C	Pol kappa inh inconclusive (no result: Pol beta inh)
Oc1ccc(/C=N/NP(=S)(c2ccccc2)c2ccccc2)c(O)c1O	FEN1 inhibitor inconclusive, WRN inhibitor inconclusive, POLI inh inconclusive, Pol beta inh 14µM, POLH inh inconclusive
Cc1cc(C)[n+](C2C3CC4CC(C3)CC2C4)o1 (centres undefined)	none
Cc1cc(C)cc(N2C(=O)NC(=O)/C(=C\c3cccn3-c3ccc(Cl)cc3)C2=O)c1	POLI inh inconclusive, POLH inh 22µM
CCOc1cccc(OCC)c2c(C)[n+](CC3CCCO3)c(C)c1-2 (centres undefined)	FEN1 inhibitor inconclusive, POLI inh inconclusive, Pol kappa inh 25µM, Pol beta inh 22µM, POLH inh 45µM
O=c1[nH]c(=S)n(-c2ccccc2)c(O)c1/C=N/N1CCCCC1c1cccnc1 (centres undefined)	WRN inhibitor 79µM, POLI inh inconclusive, Pol beta inh inconclusive
CCC(CO)NC(=O)[C@@H]1C=C2c3cccc4[nH]cc(c34)C[C@H]2N(C)C1 (some centres undefined)	POLI inh 32µM, POLH inh inconclusive (no result: FEN1 inhibitor, WRN inhibitor, Pol kappa inh)
O=C1NC(=O)N(CCc2ccc(F)cc2)C(=O)/C1=C/c1cccs1	WRN inhibitor 32µM, POLI inh 22µM, Pol beta inh inconclusive
COc1ccc2c3c1O[C@H]1[C@@H](O)C=C[C@H]4C(C2)NCCC341 (some centres undefined)	none (no result: FEN1 inhibitor, WRN inhibitor, POLI inh, Pol beta inh, POLH inh)
CC[C@@]1(O)C(=O)OCc2c1cc1n(c2=O)Cc2cc3ccccc3nc2-1	none (no result: WRN inhibitor)
COc1cc2c(cc1O)C[C@H]1NCCc3cc4c(c-2c31)OCO4	FEN1 inhibitor 10µM, WRN inhibitor inconclusive, POLI inh 14µM, Pol kappa inh inconclusive, Pol beta inh 40µM, POLH inh inconclusive
CCN1/C(=C\C=C\C2=[N+](CC)c3ccccc3C2(C)C)C(C)(C)c2ccccc21	FEN1 inhibitor 45µM, WRN inhibitor 45µM, Pol kappa inh 18µM, Pol beta inh 25µM (no result: POLI inh)
CN1C(=O)N(C)C(=O)C2(Cc3c(nc4ccccn4c3=O)N3CCC(Cc4ccccc4)CC32)C1=O (centres undefined)	none (no result: FEN1 inhibitor, WRN inhibitor, POLI inh, Pol kappa inh, POLH inh)
CN(C)C(CNC(=O)Cc1ccc(Br)cc1)c1ccccc1 (centres undefined)	none
CC(C)=CCCC1(C)C=Cc2c(O)c3c(c(CC=C(C)C)c2O1)OC12C(=CC4CC1C(C)(C)OC2(C/C=C(/C)C(=O)O)C4=O)C3=O (centres undefined)	Pol kappa inh 22µM (no result: FEN1 inhibitor, WRN inhibitor, POLI inh, Pol beta inh, POLH inh)
CC[C@@]1(O)C(=O)OCc2c1cc1n(c2=O)Cc2cc3c(O)cccc3nc2-1	Pol kappa inh 30µM (no result: FEN1 inhibitor, WRN inhibitor, POLI inh, Pol beta inh, POLH inh)
NC(=O)C1CCN(/C=C2\C(=O)NC(=O)N(Cc3ccco3)C2=O)CC1	FEN1 inhibitor inconclusive, WRN inhibitor inconclusive, POLI inh 20µM, Pol kappa inh 79µM, Pol beta inh inconclusive, POLH inh 18µM
CN(C)c1ccc(/C=C/C=C/c2sc3ccccc3[n+]2C)cc1	FEN1 inhibitor inconclusive, WRN inhibitor inconclusive, POLI inh inconclusive, Pol beta inh inconclusive
